# a7 integrin act: activators of alpha7 integrin expression for muscular dystrophy; alpha7betagal myoblasts, beta-gal FDG fluorescence, 48 h; Potency, µM (top dose mostly 38.3 µM), without a hit: top-dose activation, most hits filed as activators; actives 0.064% (n = 350,000); active means well fitted activation curve with a large enough effect; inconclusive means small, poorly fitted or top-dose-only effect; inactive means no such curve, though single readings can be large or run the other way;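 further: potency means the concentration at half of the fitted maximal effect; 100% = response of the positive control SU9516; nearly all actives have a fitted effect of over 60% in size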
#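 alpha7betagal+/- myoblasts (passage 13, 250/well) treated 48 h at 37C with compounds at 1:260 dilution of DMSO stock. Lysed, then beta-galactosidase activity read as FDG fluorescence (ex 480/em 540) after 30 min, with pre-read for autofluorescence.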
# D3 antag: D3 dopamine receptor (human) antagonism; AID 652054; max response, negative = inhibition, %; D3R cells, DiscoveRx beta-arrestin luminescence, antagonist mode; active compounds read low; actives 2.5% (n = 360,000); in the data active means max response below about -50%; inconclusive means no clear call, values can overlap the other calls; further: on the % scale 0 is the no-effect control and ±100 the full control effect
# Target sequence (P35462 whole entry, looked up): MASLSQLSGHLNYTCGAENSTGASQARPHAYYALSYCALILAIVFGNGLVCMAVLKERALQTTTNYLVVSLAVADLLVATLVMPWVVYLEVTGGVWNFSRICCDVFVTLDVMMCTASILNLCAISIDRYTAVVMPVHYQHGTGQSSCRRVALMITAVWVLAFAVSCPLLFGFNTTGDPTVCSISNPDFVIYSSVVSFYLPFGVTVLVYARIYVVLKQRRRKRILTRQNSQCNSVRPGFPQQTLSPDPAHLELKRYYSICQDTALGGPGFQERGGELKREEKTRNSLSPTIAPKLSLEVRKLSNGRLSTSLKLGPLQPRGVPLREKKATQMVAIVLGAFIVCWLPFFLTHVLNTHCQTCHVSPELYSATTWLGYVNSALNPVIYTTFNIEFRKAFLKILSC
#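 Cells plated overnight at 1500 cells/well, then exposed to library compounds with dopamine controls for 90 minutes at 37 degrees C. DiscoveRx reagent added for 30–60 minutes at room temperature; luminescence read, quantitative HTS format.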
# D3 ag: activates the human D3 dopamine receptor; max activation, %; actives 0.58% (n = 410,000); AID 652048; D3R DiscoveRx beta-arrestin cells, luminescence, 90 min; P35462; in the data active means max activation above about 30%; further: 0% is about no effect
#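 Cells at 1500/well, incubated overnight, then treated with pinned compounds (dopamine as control) for 90 min at 37 degrees C. DiscoveRx reagent added for 30 - 60 minutes at room temperature; luminescence read.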
# * marks the source's active call; other numbers are inactive results; ? = inconclusive; · = no result given; [ ] = another dose, or the depositor's remark. Rows were chosen to be rich in hits. Some 2.9% of all compounds tested hit in one or more screens of this group.
SMILES,a7 integrin act,D3 antag,D3 ag
O=C(NCCN1CCC2(CC1)C(=O)NCN2c1cccc(F)c1)c1ccc2ccccc2c1,·,-89*,-11
COc1ccc(CCN(C)Cc2ccc(F)cc2F)cc1OC,-18%,-77*,-28
Cc1cccc(C)c1-n1nnnc1C(c1cccc2ccccc12)N1CCC2(CC1)C(=O)NCN2c1ccccc1 (stereo not drawn),·,?,-10
C[C@@H](Cc1ccccc1)N(C)C,·,·,-4
CCOc1cc(C=C2C(=O)NC(=O)NC2=O)ccc1OS(=O)(=O)c1ccccc1,10%,-8,9
CCCCn1nnnc1C(c1ccccc1)N1CCC2(CC1)C(=O)NCN2c1ccccc1 (stereo not drawn),·,0,-12
CCCCCCCCn1sccc1=O,·,-81*,-75
CCN1CC=C(c2c[nH]c3ccccc23)CC1,0%,-71*,-13
CN1CCN(c2ccc([N+](=O)[O-])c3no[n+]([O-])c23)CC1,-78%,?,-41
O=C(Cc1ccccc1)N1CCN(Cc2ccccc2Cl)CC1,11%,-14,-1
CC(=O)[C@H]1CC[C@H]2[C@@H]3CC[C@H]4C[C@H](O)CC[C@]4(C)[C@H]3C(=O)C[C@]12C,·,13,-9
CCN(CC)c1ccc(CN2CC=C(c3ccc(F)cc3)CC2)cc1,-59%,-67*,-17
C=CCn1c(O)c(/C(C)=N/N2CCCCC2)c(=O)[nH]c1=O,-18%,4,4
O=C(C1CCC(=O)N1C1CCCC1)N1CCC2(CC1)OCCO2 (stereo not drawn),-3%,-12,3
NC1CCc2cc(O)c(O)cc2C1 (stereo not drawn),·,59,141*
CNC(=O)NC(O)C(Cl)(Cl)Cl (stereo not drawn),10%,-5,1
Oc1ccc2ccccc2c1CN1CC=C(c2ccccc2)CC1,-21%,?,-12
CNP(=O)(Oc1ccccc1)OC12CC3CC(CC(C3)C1)C2 (stereo not drawn),10µM*,-5,-2
CCN(CC)C(=O)c1ccc(NC(=O)c2cccc(C(F)(F)F)c2)cc1,-7%,-24,-15
c1ccc(CN2CCN(Cc3ccc4ccccc4c3)CC2)cc1,-25%,-69*,-15
COC(=O)C1=C(c2ccccc2OCc2ccccc2)C[C@@H]2CC[C@H]1N2C(=O)NCCOc1ccccc1Cl,-36%,-22,-19
FC(F)(F)c1ccc2c(c1)ncn2C1CCN(Cc2nnnn2C2CCCCC2)CC1,-13%,-13,2
O=C(Nc1ccccc1-c1ccc(Cl)cc1)c1cccnc1Cl,·,·,-26
CCCCCn1c(=O)c(C(=O)NCc2ccco2)c(O)c2ccccc21,33%,16,10
CCCNc1nc(OC)nc(N2CC3CC(C2)c2cccc(=O)n2C3)n1 (stereo not drawn),-13%,8,7
SMILES,a7 integrin act,D3 antag,D3 ag
O=C(CN1CCN(C(=O)COc2cccc(F)c2)CC1)Nc1ccc(Cl)c(C(F)(F)F)c1,19%,7,2
O=C(O)c1ccc2[nH]cc(CCCCN3CC=C(c4ccccc4)CC3)c2c1,·,·,73*
COc1cccc(C(c2nnnn2C(C)(C)C)N2CCC3(CC2)C(=O)NCN3c2ccccc2)c1OC (stereo not drawn),·,25,9
COc1ccc(OC)c(N2Cc3ccccc3C2=N)c1,-12%,-6,-7
CC(Cc1ccccc1Sc1ccccc1)N(C)C (stereo not drawn),-39%,-64*,-17
Oc1c(Br)cc(Br)cc1Br,·,20,1
CCCOc1ccc(N2C(=O)CC(N3CC=C(c4ccccc4)CC3)C2=O)cc1 (stereo not drawn),7%,9,9
COc1ccc(C2SCC(=O)Nc3c2c(C)nn3-c2ccccc2)cc1OC (stereo not drawn),-3%,-14,-3
Cc1ccccc1CN1CCCN(Cc2ccc(Cl)cc2)S1(=O)=O,12%,?,-1
Cc1nn(C(C)(C)C)c(C)c1/C=N/OC(=O)Nc1ccc(Cl)c(Cl)c1,2.8µM*,-2,-3
O=C(Cc1ccccc1)OCCN1CCCCC1,10%,?,1
Oc1ccc2[nH]cc(CCCCN3CC=C(c4ccccc4)CC3)c2c1,·,·,55*
C[C@]12CC[C@@H](O)CC1=CCC1C2CC[C@@]2(C)C1CC[C@@H]2N (stereo partly drawn),-60%,1,13
c1ccc2c(CCN3CCCCC3)c[nH]c2c1,·,?,-6
Cc1nonc1-c1nc(-c2nonc2N)n[nH]1,-5%,-13,-2
CN(C)CCSC1c2ccccc2CSc2ccccc21 (stereo not drawn),-1%,-102*,-19
CC[N+](C)(CC)CCCOC(=O)C(O)(c1ccccc1)C1CCCCC1 (stereo not drawn),-12%,3,5
CCOC(=O)c1ccc(NC(=O)c2cccn(Cc3ccccc3F)c2=O)cc1,·,·,10
OC1(c2ccc(F)cc2)CC2CCC(C1)N2Cc1nnnn1C1CCCC1 (stereo not drawn),21%,-110*,-23
CC(C)OP(=O)(Oc1ccc(C(O)C(Cl)(Cl)Cl)cc1)OC(C)C (stereo not drawn),8%,-16,-12
CC1CCC2[C@@H](C)C(=O)OC3O[C@]4(C)CCC1C32OO4 (stereo partly drawn),-6%,-3,12
O=c1[nH]c2ccccc2n1C1CCN(C(c2cc3ccccc3o2)c2nnnn2-c2ccc3c(c2)OCCO3)CC1 (stereo not drawn),·,83,43*
O=Cc1cn(Cc2ccc(Br)cc2)c2ccccc12,-53%,3,5
N#Cc1ccc2nc(-c3ccc(CN4CCC(n5c(=O)[nH]c6ccccc65)CC4)cc3)c(-c3ccccc3)nc2c1,·,-57*,-9
Cc1ccc(CN2CCN(Cc3ccccc3)CC2)cc1,-18%,?,-7
SMILES,a7 integrin act,D3 antag,D3 ag
CC12CC1(C)C(=O)N(c1cc(Cl)cc(Cl)c1)C2=O (stereo not drawn),-29%,-56*,1
CCCNC(=O)Cn1cnc2sc(C(=O)N3CCC4(CC3)OCCO4)c(C)c2c1=O,-7%,0,3
Cc1nn(Cc2ccccc2)c(Cl)c1C(=O)NC1CCCc2ccccc21 (stereo not drawn),33%,-7,4
CC(=Nc1c(C)n(C)n(-c2ccccc2)c1=O)c1c(O)n(Cc2ccccc2)c(=O)[nH]c1=O,9%,-51*,-13
CN(C)C(=O)Oc1c(Cl)cc(Cl)c2cccnc12,-11%,-14,4
c1ccc2c(CN3CCCCC3)c[nH]c2c1,-66%,0,-20
O=S(=O)(c1ccccc1)N1CCCCC1c1cccnc1 (stereo not drawn),6%,20,-6
CCN(CCO)c1ccc(N=Cc2c(O)n(C)c(=S)[nH]c2=O)cc1,-44%,1,-2
O=P(c1ccccc1)(c1ccccc1)N(c1ccccc1)c1ccccc1,?,-54*,-9
COC(=O)C1=C(c2cc3ccccc3s2)C[C@@H]2CC[C@H]1N2C(=O)N1CCC(O)CC1,22%,-6,0
COc1cc2c(cc1OC)C(C)NCC2 (stereo not drawn),·,0,-5
C=CCN1C(=O)C2(C(C(=O)OCC)=C(N)Oc3ccccc32)c2c1c1ccccc1oc2=O (stereo not drawn),-9%,-5,-21

# Screening results as filed in PubChem BioAssay.
